Assay outcomes (PubChem BioAssay)
Mcl-1 Bim block: human Bim-Mcl-1 interaction inhibition | Q07820 | Bead-based flow cytometry, Bim peptide-Mcl-1 binding | inhibition, % at 10 µM | actives 0.1% (n = 190,000) | AID 1009; in the data active = inhibition above about 40%;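 also: 0% = no compound tracer wells and 100% = peptide blocker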
Target sequence (Q07820 whole entry, looked up): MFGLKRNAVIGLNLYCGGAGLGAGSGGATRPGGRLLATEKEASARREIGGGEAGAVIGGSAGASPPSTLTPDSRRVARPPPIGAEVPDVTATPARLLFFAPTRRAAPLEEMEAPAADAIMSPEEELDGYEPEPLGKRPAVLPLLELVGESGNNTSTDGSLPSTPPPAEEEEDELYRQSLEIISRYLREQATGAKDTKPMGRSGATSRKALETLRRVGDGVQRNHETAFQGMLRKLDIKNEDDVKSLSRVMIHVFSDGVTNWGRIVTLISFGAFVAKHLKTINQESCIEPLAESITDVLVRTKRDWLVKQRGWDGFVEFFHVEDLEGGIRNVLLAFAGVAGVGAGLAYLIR
MCL1-BIM inh: MCL1-BIM-BH3 interaction inhibition (human) | Q07820 | GST-MCL1 / FITC-Bim-BH3 fluorescence polarization | inhibition, % at 10.9 µM | AID 2057 | actives 0.68% (n = 320,000);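 active = inhibition above the mean inhibition of all tested compounds plus 3 SD, set per campaign, cut at about 40% in these data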;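 also: 0% = DMSO wells and 100% = unlabeled Bim-BH3 peptide control; higher means more loss of mP so more displacement of Bim peptide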
Mcl1 Noxa PPI: Mcl-1/Noxa interaction inhibition | Q07820 | actives 1.5% (n = 220,000) | inhibition, % at 21.7 µM | AID 1022 | TR-FRET Mcl-1/Noxa peptide binding, 2 h;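 active = compounds that cut the protein-peptide binding signal by more than 50% relative to plate controls in a single-dose test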;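 also: His-tagged Mcl-1 with rhodamine Noxa BH3 peptide and terbium anti-His antibody; 0% = Mcl-1 plus Noxa peptide wells and 100% = peptide-only wells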
BCLXL inh: inhibitors of human Bcl-xL; Q07817; AID 2129; actives 0.7% (n = 320,000); GST-Bcl-xL / FITC-Bim BH3 peptide fluorescence polarization; inhibition, % at 10.9 µM;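 active = inhibition above the mean of all tested compounds plus 3 SD, cutoff set per campaign, cut at about 30% in these data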;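 also: 0% = DMSO wells and 100% = unlabeled Bim-BH3 peptide competitor; inhibitors lower millipolarization by displacing the labeled peptide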
Target sequence (Q07817 whole entry, looked up): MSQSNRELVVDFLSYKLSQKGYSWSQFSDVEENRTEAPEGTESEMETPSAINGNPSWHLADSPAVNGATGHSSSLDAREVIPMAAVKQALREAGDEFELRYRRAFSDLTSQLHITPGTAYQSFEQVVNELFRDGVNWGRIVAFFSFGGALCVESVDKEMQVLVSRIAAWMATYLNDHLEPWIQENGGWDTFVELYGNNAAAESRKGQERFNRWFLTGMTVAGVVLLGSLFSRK
GLD-1 RNA inh: GLD-1-TGE RNA interaction inhibition (C. elegans). Q17339. purified GLD-1 + fluorescein TGE RNA, fluorescence polarization. inhibition, % at 5.96 µM. actives 0.44% (n = 320,000). AID 2280;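 active = percent inhibition above a per-plate cutoff, the plate mean of test compounds plus 3 SD, cut at about 30% in these data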;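 also: 0% = DMSO wells with GLD-1 and probe and 100% = wells lacking GLD-1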
Mcl1-Bid inh: Mcl-1/Bid interaction inhibition; Q07820; TR-FRET Mcl-1/Bid-Dy647 peptide binding, 1536-well; inhibition, % at 21.7 µM; actives 0.97% (n = 220,000); AID 1021;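 active = compounds that cut the binding signal by more than half at the single screening dose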;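 also: His-tagged Mcl-1 with europium anti-His antibody binding Bid BH3 peptide; 0% = Mcl-1 plus peptide wells and 100% = peptide-only wells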
The depositor's hits bear a star; / = no result given. Only some compounds are listed: those with a hit (about 2.3% of all), similar ones and a draw of the others.

SMILES	Mcl-1 Bim block	MCL1-BIM inh	Mcl1 Noxa PPI	BCLXL inh	GLD-1 RNA inh	Mcl1-Bid inh
O=[N+]([O-])c1ccc(CN2CCN(c3ccccc3)CC2)o1	/	7	/	6	7	/
CCCC1=Nc2cc(C(=O)N3CCN(c4ccccn4)CC3)ccc2Sc2ccc(C)cc21	/	5	/	1	8	/
O=[N+]([O-])c1ccc(-c2nc(NCc3ccccc3)c3ccccc3n2)cc1	-6	2	56*	-1	1	39
Cc1ccc(NC(=O)Cn2nc(-c3ccco3)ccc2=O)cc1Cl	/	-7	/	-3	9	/
O=C(COC(=O)C1CC2C=CC1C2)NCc1ccco1 (stereo unspecified)	0	33	66*	5	5	-15
CN(CCO)S(=O)(=O)c1ccc2c(c1)C(=NN)c1cc(S(=O)(=O)N(C)CCO)ccc1-2	/	0	/	3	-5	/
Cc1cccc(C)c1NC(=O)CNC(=O)c1c(-c2ccccc2)noc1C	/	-5	/	2	2	/
CC/C=C(\NC(C)=O)c1ccccc1	/	2	/	4	0	/
CN(CCO)c1nc(N)c2c(N)nc3c(c2c1C#N)CC(=O)N3Cc1cccs1	6	41*	36	36*	-1	-19
CC(OC(=O)c1cccc(-n2cnnn2)c1)C(=O)Nc1cccc(Cl)c1 (stereo unspecified)	/	-3	/	2	4	/
CCOc1cc(N2CCOCC2)c(OCC)cc1NC(=O)CCS(=O)(=O)c1ccc(Cl)cc1	0	0	19	8	-1	101*
COC(=O)CCCC1=CC2=C(c3ccccc3)C(=O)C(C)(OC(=O)C3CCCC3)C(=O)C2=CN1C1CC1 (stereo unspecified)	/	17	1	20	14	-90
COc1ccc(N2CCN(C3CCCN(C(=O)CN4CCCC4=O)C3)CC2)cc1 (stereo unspecified)	/	1	/	5	-5	/
CCCCCc1nnc(NC(=O)c2cccc(S(=O)(=O)N3CCOCC3)c2)s1	/	3	/	3	1	/
C[C@@H](C(=O)NCCc1c[nH]c2ccccc12)[C@@H]1C[C@@]1(C)[C@@H](NC(=O)OCc1ccccc1)c1ccccc1	86*	-13	-5	-7	-5	-17
COc1ccc(N2CCC(CNC(=S)Nc3cccc(C)c3)C2)cc1 (stereo unspecified)	3	-1	73*	3	-3	-73
Cc1ccc(C(=O)Nc2c(-c3cccs3)c(=O)c3ccccc3n2C)cc1	1	0	0	3	-1	66*
O=C(O)C1CC(O)CN1c1nc(Cl)ccc1[N+](=O)[O-] (stereo unspecified)	-1	30	29	37*	25	-18
CC(=O)NC(=O)Nc1sc(=S)n(C)c1C	41*	3	1	1	6	1
Cc1ccc(C(=O)Nc2ccccc2Cl)cc1	/	5	/	3	2	/
N#CC1=C(N)C(C#N)(C#N)[C@H](c2cccnc2)[C@H]2CN(C(=O)OCc3ccccc3)CC=C12	-3	12	-2	8	8	-14
Cc1ccc(CSc2nnc(SCC(=O)N/N=C/c3c[nH]c4ccccc34)s2)cc1	2	/	76*	/	/	90*
COc1ccccc1/C=C/C=C1\Oc2c(ccc(O)c2CN2CCN(CCO)CC2)C1=O	0	0	-14	40*	-24	-33
CCOC(=O)c1c(C)[nH]c(C2=NNC(=NC3CC3)SC2)c1C	0	4	64*	10	2	-33
COCCn1cnc2c(c1=O)c1nc3ccccc3nc1n2/N=C/c1ccco1	/	11	-15	7	-1	-18
SMILES	Mcl-1 Bim block	MCL1-BIM inh	Mcl1 Noxa PPI	BCLXL inh	GLD-1 RNA inh	Mcl1-Bid inh
C/C=C(/C)C(=O)Nc1cccc(C2=NOC3(C2)C[C@H](C(N)=O)N(C(=O)c2ccc(Cl)cc2)C3)c1 (stereo partly specified)	/	12	9	7	-12	-24
CCNc1ccccc(C(=O)/C=C/c2ccc3c(c2)OCO3)c1=O	1	35	70*	9	0	-29
CN(C)c1ncc(/C=C2/C(=O)NC(=S)N(C3CCCCC3)C2=O)cn1	0	/	61*	/	/	9
O=C(O)CSCC(=O)Nc1ccc(-c2nc3ccccc3s2)cc1	/	1	56*	8	-6	-10
O=S(=O)(c1ccc(NC(=S)NCc2cccnc2)cc1)N1CCCCC1	/	3	20	7	5	96*
C#CC[N+](C)(C)CCN1C(=O)C2C(c3ccccc3)C=CC(c3ccccc3)C2C1=O (stereo unspecified)	0	3	3	6	4	2
COc1ccc(Br)c2oc(S)cc(=O)c12	-6	17	64*	15	0	-7
COC(=O)c1ccc2c(=O)n(CC3CCCO3)c(SCC(=O)Nc3ccc(OC)cc3OC)nc2c1 (stereo unspecified)	/	6	-39	3	-5	57*
COc1cc2[nH]c(=S)nc(Nc3ccc(NC(C)=O)cc3)c2cc1OC	33	24	78*	25	-1	-79
O=C(c1ccccc1)C(O)c1ccccc1 (stereo unspecified)	/	3	/	4	0	/
Cc1ccc(C)c(NC(=O)COC(=O)CNC(=O)C2CCCCC2)c1	/	-3	/	-8	1	/
O=C(COC(=O)Cc1ccc([N+](=O)[O-])cc1)NCc1ccc2c(c1)OCO2	/	/	/	/	-1	/
CC1CCC(C(C)C)C2=C1C(C#N)(C#N)C(C#N)(C#N)C(c1ccccc1)N2 (stereo unspecified)	0	10	56*	16	21	-36
CCc1ccc(-c2cc(C(F)(F)F)n3nc(C(=O)Nc4c(C)nn(Cc5ccc(F)cc5)c4C)cc3n2)s1	-1	-1	-9	2	5	-13
COc1ccc(OC)c(C2Nc3c(Cl)ccc(C(=O)O)c3C3C=CCC32)c1 (stereo unspecified)	0	26	36	23	9	-18
Cc1nc2scc(C)n2c(=O)c1S(=O)(=O)N1CCN(c2cccc(C(F)(F)F)c2)CC1	/	-1	/	0	6	/
c1ccc(-c2cc(-c3nnc4n3N=C(c3ccc5ccccc5c3)CS4)[nH]n2)cc1	0	2	31	-1	6	58*
Cc1ccc2[nH]c(=O)c(C(c3nnnn3CC3CCCO3)N3CCCc4ccccc43)cc2c1 (stereo unspecified)	4	28	-3	42*	12	-15
O=C(Nc1ccccc1)Nc1ccc2ncoc2c1	91*	0	15	2	6	-27
O=C(Cc1cccs1)N=Nc1c(O)[nH]c2ccccc12	/	8	8	6	0	-52
CCCCNC(=O)Nc1nnc(-c2ccccc2)o1	2	8	10	2	2	59*
Cc1cc(NC(=O)CSc2nc3c(c(=O)n2C)SCC3)no1	/	37	/	4	-3	/
COCCN1C(=O)C(=O)/C(=C(/O)c2ccc(S(=O)(=O)N3CCOCC3)cc2)C1c1cccc(Cl)c1 (stereo unspecified)	/	-3	40	0	2	66*
CC(C)c1ccccc1NC(=O)CSc1n[nH]c(=O)n1C1CC1	/	-7	/	-8	7	/
Nc1nc(COc2ccc(F)cc2Cl)nc(N2CCCCC2)n1	-2	-1	-4	-3	3	-31
O=C(CCl)Nc1cn(-c2ccccc2)nc1-c1ccc(F)cc1	0	3	43	5	-4	-13
